According to PubChem BioAssay AID1159580 (chemical genetic matrix, 2015):
Out of some 5,500 compounds screened, about 2,000 (36%) were called active. Roughly 18% stayed inconclusive and do not appear here. Rule as the data show it: active = normalized growth mostly below about 0.91 (no sharp cut-off); inconclusive = no clear call, values can overlap the other calls; inactive = mostly above about 0.92. The list shows a part of the results.

Assay: chemical genetic growth profiling, strain panel (AID 1159580);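 also: tested at 20 µM; growth read once vehicle control cultures reached saturation at 30 °C; 1 = growth at the plate median or of vehicle wells; lower values mean less growth of the strain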
Settings: S. cerevisiae deletion strains, growth OD

Measured: normalized growth

O=c1[nH]c(=O)c2nc3ccccc3nc2[nH]1
inactive: locus YAL040C, strain CLN3, hits give low values 0.979 | locus YER002W, strain NOP16, hits give low values 1 | locus YGR078C, strain PAC10, hits give low values 1.01 | locus YMR307W, strain GAS1, hits give low values 0.994 | locus YNL153C, strain GIM3, hits give low values 1.01 | locus YNL175C, strain NOP13, hits give low values 0.98 | locus YNL197C, strain WHI3, hits give low values 0.971 | locus YNL224C, strain SQS1, hits give low values 0.999 | locus YOR083W, strain WHI5 (second series), hits give low values 0.997 | locus YPL241C, strain CIN2, hits give low values 1

O=[N+]([O-])c1ccc(-c2noc(-c3ccno3)n2)o1
active: locus YAR019C, strain CDC15, hits give low values 0.0919 | locus YBL105C, strain PKC1, hits give low values 0.118 | locus YBR135W, strain CKS1, hits give low values 0.133 | locus YBR136W, strain MEC1, hits give low values 0.119 | locus YBR160W, strain CDC28, hits give low values 0.121 | locus YDL017W, strain CDC7, hits give low values 0.122 | locus YDL028C, strain MPS1, hits give low values 0.128 | locus YDL101C, strain DUN1, hits give low values 0.143 | locus YDL108W, strain KIN28, hits give low values 0.123 | locus YDL132W, strain cdc53, hits give low values 0.106 | locus YDL214C, strain PRR2, hits give low values 0.103 | locus YDR052C, strain DBF4, hits give low values 0.129 | locus YDR054C, strain cdc34, hits give low values 0.108 | locus YDR226W, strain ADK1, hits give low values 0.113 | locus YDR477W, strain SNF1, hits give low values 0.102 | locus YER123W, strain YCK3, hits give low values 0.113 | locus YER133W, strain GLC7, hits give low values 0.102 | locus YFL009W, strain cdc4, hits give low values 0.109 | locus YFL029C, strain CAK1, hits give low values 0.0982 | locus YFR003C, strain YPI1, hits give low values 0.126 | locus YFR019W, strain FAB1, hits give low values 0.104 | locus YFR028C, strain CDC14, hits give low values 0.0999 | locus YGR040W, strain KSS1, hits give low values 0.107 | locus YGR052W, strain FMP48, hits give low values 0.123 | locus YGR092W, strain DBF2, hits give low values 0.106 | locus YHR030C, strain SLT2, hits give low values 0.135 | locus YHR079C, strain IRE1, hits give low values 0.171 | locus YHR082C, strain KSP1, hits give low values 0.143 | locus YHR205W, strain SCH9, hits give low values -0.000394 | locus YIL147C, strain SLN1, hits give low values 0.129 | locus YJL095W, strain BCK1, hits give low values 0.141 | locus YJL128C, strain PBS2, hits give low values 0.117 | locus YJL157C, strain FAR1, hits give low values 0.107 | locus YJR016C, strain ILV3, hits give low values 0.0915 | locus YJR066W, strain TOR1 (second series), hits give low values 0.0932 | locus YJR066W, strain TOR1, hits give low values 0.125 | locus YKL048C, strain ELM1, hits give low values 0.115 | locus YKL067W, strain YNK1, hits give low values 0.0963 | locus YKL101W, strain HSL1, hits give low values 0.106 | locus YKL193C, strain SDS22, hits give low values 0.0909 | locus YKL203C, strain TOR2, hits give low values 0.104 | locus YLR113W, strain HOG1, hits give low values 0.2 | locus YLR133W, strain CKI1, hits give low values 0.0997 | locus YLR403W, strain SFP1, hits give low values 0.00715 | locus YML070W, strain DAK1, hits give low values 0.1 | locus YMR001C, strain CDC5, hits give low values 0.093 | locus YMR205C, strain PFK2 (second series), hits give low values 0.0958 | locus YMR277W, strain FCP1, hits give low values 0.0929 | locus YNL006W, strain LST8, hits give low values 0.104 | locus YNL020C, strain ARK1, hits give low values 0.101 | locus YNL161W, strain CBK1, hits give low values 0.103 | locus YNL183C, strain NPR1, hits give low values 0.138 | locus YNL207W, strain RIO2, hits give low values 0.0962 | locus YNL222W, strain SSU72, hits give low values 0.1 | locus YNL307C, strain MCK1 (second series), hits give low values 0.11 | locus YOL078W, strain AVO1, hits give low values 0.0939 | locus YOL136C, strain PFK27, hits give low values 0.124 | locus YOR061W, strain CKA2, hits give low values 0.0948 | locus YOR119C, strain RIO1, hits give low values 0.112 | locus YOR231W, strain MKK1, hits give low values 0.14 | locus YOR329C, strain SCD5, hits give low values 0.104 | locus YPL031C, strain PHO85, hits give low values 0.112 | locus YPL153C, strain RAD53, hits give low values 0.0949 | locus YPL204W, strain HRR25, hits give low values 0.106 | locus YPL209C, strain IPL1, hits give low values 0.105 | locus YPL256C, strain CLN2, hits give low values 0.178 | locus YPR025C, strain CCL1, hits give low values 0.111 | locus YPR106W, strain ISR1, hits give low values 0.132 | locus YPR111W, strain DBF20, hits give low values 0.149 | strain NNK1, hits give low values 0.104 | strain TSCII, hits give low values 0.0899
